Experimental data published in PubChem BioAssay AID2289 (National Center for Advancing Translational Sciences (NCATS), 2010).
The campaign covered roughly 340,000 compounds. About 3,300 (0.97%) were called active. Another 9% or so got no clear call; they are omitted. Calls come from the whole dose curve; as a rule, active = well fitted inhibition curve with a large enough effect; inconclusive = small, poorly fitted or top-dose-only effect, or effect the other way; inactive = flat fitted curve, though single readings scatter. The list shows a part of the results.

Test: qHTS Assay for Modulators of miRNAs and/or Inhibitors of miR-21; note: nearly all actives have a fitted effect of over 55% in size
Details: HeLa miR-21-FLuc reporter, luciferase luminescence, 48 h; actives lower the signal
Source text: MLSCN Grant: 1 R21 NS059478-01 Assay Provider: Qihong Huang, The Wistar Institute NCGC Assay Overview: MicroRNAs (miRNAs) are endogenously encoded small (~20-25 nucleotides), nonprotein-coding RNAs that are involved in post-transcriptional repression of target messenger RNAs (mRNAs) (Le and Hannon, 2004). Estimated to be involved in the regulation of 30% of all protein-coding mRNAs (Filipowicz et al., 2008), miRNAs play a significant role in many biological processes including cellular differentiation and tissue development (Ghildiyal and Zamore, 2009).
NCGC Assay Protocol Summary: Reagents: HeLa cells stably expressing firefly luciferase (FLuc) under the control of a CMV promoter (upstream) and a miR-21 binding sequence directly downstream of the gene. These cells endogenously express miR-21. Control compounds used were compound C3 (provided by collaborator), N6-phenyladenosine (MP Biomedicals, 0215379625), and DMSO. Assay Summary: 6uL of HeLa miR-21-FLuc cells in assay buffer (DMEM, Invitrogen #21063-029; 10% FBS, HyClone #SH30071.03) were dispensed at 2000cells/well (3.3 x 10^5 cells/mL) into Greiner solid-white TC-treated 1536-well plates using a Multidrop Combi (Thermo Fisher Scientific). Plates were incubated for one hour at 37 degree Celsius, 95% humidity, 5% CO2. These assay plates were then treated with 23nL of compound or DMSO using a Kalypsys pin tool, which allows for delivery of a 24-point titration of each compound to the assay plate, with a final compound concentration ranging from approximately 40uM to 5pM. Assay plates were then incubated for 48 hours. After incubation, plates were allowed to come to RT for one hour prior to delivery of 3uL of 3X luciferase detection reagent. After a 15 minute incubation to allow for cell lysis, luciferase activity was measured using a ViewLux CCD imager (PerkinElmer), with an average exposure time of 2-12 seconds. Keywords: NIH Roadmap, MLPCN, MLSMR, qHTS, miR-21, microRNA, firefly luciferase, FLuc.
Potency is the fitted concentration of half-maximal effect.

Potency, active:
Cn1c(=O)n(C)c2cc(NS(=O)(=O)c3ccc(F)cc3)c(NCc3ccccc3)cc21 9.27 µM, CNc1oc(/C=C/c2ccccc2)nc1C#N 3.29 µM, Cc1ccc2oc(-c3ccc(C)c(NC(=S)NC(=O)c4cccs4)c3)nc2c1 0.521 µM, Cc1nn(-c2ccccc2)c(Cl)c1/C=N/NC(=O)c1ccccc1F 4.65 µM, CCC(CC)C(=O)Nc1nnc(S(=O)(=O)N2c3ccccc3CC2C)s1 (stereo unspecified) 2.61 µM, O=C(N/N=C/C(Cl)=C/c1ccccc1)c1ccccc1F 8.26 µM, Cc1cc2ncn(C(=O)N3CCC(C)CC3)c2cc1C 10.4 µM, C=CCNC(=S)NNC(=O)COc1ccc2cc(Br)ccc2c1 7.36 µM, Cc1cc(Cl)c2oc(C(=O)NCCC3CCCCO3)c(C)c2c1 (stereo unspecified) 14.7 µM, NC1=NC(=O)/C(=C/c2cn(Cc3ccccc3)c3ccccc23)S1 9.27 µM, CCN(CC)c1ccc(/C=C(\C#N)C(N)=O)cc1 14.7 µM, CC(C)n1c(/C=C/c2ccccc2)nc2ccccc21 6.56 µM, Cc1ccccc1OCCSc1nnc(C)n1-c1ccccc1 14.7 µM, CCN(CC)C(=O)c1cc(-c2ccc(Cl)cc2)on1 4.65 µM, Cc1cc(C(=O)O/N=C(\N)c2ccncc2)ccc1[N+](=O)[O-] 2.33 µM, CCCCOc1ccc(-c2csc(N)n2)cc1[N+](=O)[O-] 1.47 µM, Nc1nc(N2CCN(C(=O)c3ccco3)CC2)nc2ccccc12 14.7 µM, COCCCN(C(C)=O)c1nc(-c2ccccc2)cs1 6.56 µM, S=C(c1ccc(-c2ccccc2Cl)o1)N1CCCCC1 3.29 µM, Cc1cccc(-n2ncc3c(NC4CCCCC4)ncnc32)c1 0.414 µM, Cc1nn(-c2ccccc2)c(N)c1-c1ccccc1 6.56 µM, COc1ccc2nc(NC(=O)c3ccc(Br)s3)sc2c1 1.17 µM, O=C(NC1CC(=O)c2sccc21)c1ccc(Cl)cc1Cl (stereo unspecified) 13.1 µM, C/C(=N/NC(=O)c1cccs1)c1ccc(N2CCOCC2)cc1 11.7 µM, O=C(O)c1cccc(N/N=C/C2=C(Cl)c3cc(Cl)ccc3SC2)c1 0.261 µM, Cc1cccc(-n2ncc3c(NCCCn4ccnc4)ncnc32)c1 10.4 µM, COc1ccc(-c2noc(-c3cccc(OC)c3OC)n2)cc1OC 2.93 µM, Cc1c(Br)c(C(=O)N2CCc3ccccc32)nn1C 5.21 µM, CCCCN(C(=O)Cc1cccs1)c1nnc(-c2cccnc2)s1 14.7 µM, Cc1cc2nc(N)sc2cc1[N+](=O)[O-] 14.7 µM, O=c1[nH]c(COc2ccc(Cl)cc2Br)nc2ccccc12 3.29 µM, CC(=O)c1ccc(NS(=O)(=O)c2cccc(C)c2)cc1 11.7 µM, Cc1ccc(C(=O)/C=C/c2ccc3c(c2)OCCO3)c(O)c1 18.5 µM, C#CCNC(=O)/C=C/c1ccc(OC)cc1 13.1 µM, COc1ccc(OC)c(/C=N/N(C)c2ccccc2)c1 6.56 µM, C=CCn1c(=O)c(C(=O)Nc2ccccc2S(N)(=O)=O)c(O)c2ccccc21 4.65 µM, C#CCn1c(COc2ccccc2C)nc2ccccc21 5.85 µM, Nc1ccc(Oc2cc(N)cc(Oc3ccccc3)c2)cc1 8.26 µM, O=C(Nc1cc2c(cc1Cl)OCCCO2)c1ccc(F)cc1 3.69 µM, O=C(Nc1ccc2oc(-c3cccnc3)nc2c1)c1ccco1 11.7 µM, O=c1cc(-c2ccccc2)oc2ccc(O)cc12 3.29 µM, COCCn1c(SCc2nc3ccccc3s2)nc2ccccc21 8.26 µM, COc1cc(/C=N/N(C)c2ccccc2)ccc1O 2.61 µM, Cc1ccc(-n2ncc3c(NC4CCCCC4)ncnc32)cc1 0.521 µM, O=C1/C(=C/c2ccc(O)c(O)c2)Oc2cc(O)ccc21 8.26 µM, COC(=O)c1sccc1N/N=C/c1ccc(OC)c(OC)c1OC 6.56 µM, CCC(=O)Nc1ccc(-c2csc(C)n2)cc1 7.36 µM, O=C(CC(Nc1ccc(F)cc1)C(=O)OCC(=O)c1cccs1)c1ccccc1 (stereo unspecified) 3.29 µM, COCCc1nn2c(=O)cc(COC(=O)c3ccccc3C)nc2s1 10.4 µM, O=C(Nc1ccc2c(c1)OCO2)c1n[nH]c(=O)c2ccccc12 5.85 µM, CCn1c2ccccc2c2nc3cc(C(=O)O)ccc3nc21 9.27 µM, O=[N+]([O-])c1ccccc1CSc1nc2ccccc2o1 14.7 µM, O=C(NC(=S)Nc1ccc2c(c1)OCCO2)c1cccc(Br)c1 3.69 µM, Cc1cc(C(=O)N(C)C)sc1-c1ccccc1 5.21 µM, O=C(Nc1ccccc1C(F)(F)F)c1cc2ccccc2o1 1.17 µM, COc1cc(C2Nc3ccccc3C(=O)N2c2ccc(Cl)cc2)c(Cl)cc1OCC(=O)O (stereo unspecified) 2.33 µM, CC(=O)c1ccc(OCc2cc(C(=O)N3CCOCC3)no2)cc1 18.5 µM, O=C(Nc1ccc2oc(-c3ccc4ccccc4c3)nc2c1)c1cc(Br)ccc1Cl 16.5 µM, O=C(Cc1noc2ccccc12)Nc1ccccn1 14.7 µM, O=C(O)c1ccc(N/N=C/c2ccc(-c3ccccc3Cl)o2)cc1 0.293 µM, CC(C)(C)c1ccc(SCCc2ccccn2)cc1 6.56 µM, O=C(O)c1ccc(N/N=C/c2ccc(-c3cc(Cl)ccc3Cl)o2)cc1 6.56 µM, O=C(Cc1noc2ccccc12)Nc1ccc(Cl)cc1 14.7 µM, CCOc1cc(/C=N/O)ccc1OCc1ccccc1F 16.5 µM, O=C(Nc1ccc2oc(-c3ccccc3)nc2c1)c1ccccc1F 1.31 µM, c1ccc(-c2cnc(-c3cccnc3)o2)cc1 13.1 µM, Nc1nc2c(-c3ccc(Br)cc3)nnn2c2ccccc12 0.261 µM, Nc1nc(-c2cc3ccccc3o2)cs1 2.33 µM, O=C(Nc1ccc2c(c1)OCCO2)C1CC1c1ccccc1 (stereo unspecified) 7.36 µM, Cc1cc(SCC(=O)c2ccccc2)nc(=O)[nH]1 4.14 µM, COc1cccc(/C(C)=N/Nc2ncc(Cl)cc2Cl)c1 16.5 µM, Cc1ccc(-c2nnc(-c3cccnc3)o2)cc1 4.65 µM, Cc1cccc(NC(=S)NNC(=O)c2csc(C(C)C)c2)c1 3.69 µM, O=C(Nc1ccc2c(c1)OCO2)N1CCCc2ccccc21 13.1 µM, Clc1ccc(Cc2nnc(-c3ccccc3Br)o2)cc1 16.5 µM, CCc1cc(C(=O)NNC(=S)Nc2cccc(C)c2)cs1 4.14 µM, O=C(NC1=NCCS1)c1ccc(C(F)(F)F)cc1 6.56 µM, CCOc1ccc(/C=C/C2=NNC(=O)CC2)cc1 5.85 µM, Cc1ccc(NC(=O)c2cc3ccccc3oc2=N)cc1 0.0736 µM, O=C(CC1CS(=O)(=O)CC1CC(=O)Nc1ccc2c(c1)OCCO2)Nc1ccc2c(c1)OCCO2 (stereo unspecified) 7.36 µM, COc1cccc(C(=O)NCCn2ccc3ccccc32)c1 5.21 µM, COc1ccc(N=Nc2ccc3ccccc3c2)c(O)c1 0.233 µM, COc1ccc(-c2noc(CSc3ccccc3)n2)cc1OC 11.7 µM, Cc1nc(-c2ccc3c(c2)CCC(=O)N3)cs1 14.7 µM, COc1ccc(C2=NN(C(=O)CN3CCOCC3)C(c3nc4ccccc4[nH]3)C2)cc1 (stereo unspecified) 10.4 µM, C=C(C)C1Cc2cc3ccc(=O)oc3cc2O1 (stereo unspecified) 16.5 µM, CC(=O)Oc1ccc(-c2csc(Nc3cccc(C)n3)n2)cc1 1.47 µM, Cn1c(CCCOc2ccc(Cl)cc2Cl)n[nH]c1=S 13.1 µM, CCC(=O)Nc1cccc(NC(=S)NC(=O)c2cc3ccccc3o2)c1 0.585 µM, O=C(CCN1C(=O)c2ccccc2C1=O)Nc1ccc(-c2nc3ccccc3s2)cc1 0.261 µM, COc1cccc(COc2ccc3ccc(=O)oc3c2)c1 7.36 µM, CCC(C)c1ccc(OCc2ccc(C(=O)O)o2)cc1 (stereo unspecified) 0.233 µM, c1cnc2c(SCc3ccc(-c4nnco4)cc3)cccc2c1 13.1 µM, COc1ccc(N=Nc2cc(C)ccc2O)cc1 0.521 µM, CNC(C)C#Cc1ccc2c(=O)c3c(OC)cccc3oc2c1 (stereo unspecified) 3.69 µM, CCOC(=O)c1cnc(SCCc2ccccc2)nc1N 1.65 µM, Nc1ccc(Nc2nc(-c3cc4ccccc4oc3=O)cs2)cc1 2.93 µM, C/C(=N\N=C(/N)c1nonc1N)c1ccc2c(c1)OCO2 0.521 µM, CN(C)CCCNC(=O)c1ccc(/C=N/O)nc1 1.85 µM, CCCCC(=O)Nc1ccc2c(c1)oc1ccccc12 2.33 µM, O=C(Nc1ccccc1F)c1cc2nc(C(F)F)cc(C(F)F)n2n1 18.5 µM, O=C(O)CC/C(=N/NC(=O)c1cccs1)c1ccccc1 2.07 µM, Brc1ccc(-c2csc(NC3=NCCCCC3)n2)cc1 10.4 µM, O=C(CSc1ccccc1)Nc1ccc2c(c1)OCO2 13.1 µM, CC(C)Oc1cccc(C(=O)NC(=S)Nc2cccnc2)c1 13.1 µM, N/C(=N\C(=S)Nc1ccccc1)c1ccccc1 0.927 µM
